Laboratory results from PubChem BioAssay (NCI).
About 79,000 compounds went through this panel and 15% of them were active in at least one assay; those are over-represented in the sample as a whole. Activity calls are given as the source filed them. Cut-off read from the data, not from the text of the source: active = growth inhibition above about 70%; inactive = the rest.

What was measured:
[1] = NCI Yeast Anticancer Drug Screen. Data for the rad50 strain (AID 155);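 note: 0% = growth of vehicle-only cultures of the same strain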; conditions: S. cerevisiae rad50 strain growth inhibition; at 50.0 µM; hits give high values
Procedure, shortened: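 DNA repair mutant yeast, compound exposure, growth read-out; inhibition is taken relative to vehicle.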

[2] = NCI Yeast Anticancer Drug Screen. Data for the mec2-1 strain (AID 157); conditions: S. cerevisiae mec2-1 strain, at 50.0 µM, hits give high values
Procedure, shortened: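 Mutant yeast (mec2-1) grown with compound; growth inhibition relative to vehicle control reported.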

[3] = NCI Yeast Anticancer Drug Screen. Data for the sgs1 mgt1 strain (AID 161);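 note: 0% = growth of cultures given vehicle only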; conditions: S. cerevisiae sgs1 mgt1 strain, at 50.0 µM, hits give high values
Procedure, shortened: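 This yeast growth screen uses a strain with defined DNA-repair lesions; compound-treated growth is compared with vehicle-treated growth.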

[4] = NCI Yeast Anticancer Drug Screen. Data for the cln2 rad14 strain (AID 165);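 note: 0% = growth equal to vehicle treated cultures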; conditions: S. cerevisiae cln2 rad14 strain, at 50.0 µM, hits give high values
Procedure, shortened: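 Readout is yeast growth inhibition versus vehicle-treated controls, using a strain with cln2 and rad14 alterations exposed to compound.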

[5] = NCI Yeast Anticancer Drug Screen. Data for the bub3 strain (AID 167); conditions: S. cerevisiae bub3 mutant strain, at 50.0 µM, hits give high values
Procedure, shortened: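 In this screen, a yeast mutant lacking normal mitotic checkpoint function is challenged with compound. Relative growth versus vehicle gives the inhibition value.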

[6] = NCI Yeast Anticancer Drug Screen. Data for the mlh1 rad18 strain (AID 175); conditions: S. cerevisiae mlh1 rad18 strain growth inhibition; at 50.0 µM; hits give high values
Procedure, shortened: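 Genetically defined yeast (DNA repair-deficient) exposed to compounds; growth inhibition determined relative to vehicle.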

Measured: growth inhibition

CC(=O)Oc1ccc(C2(c3ccc(OC(C)=O)cc3)C(=O)Nc3ccccc32)cc1
inactive: [1] -11.2% | [2] -16.3% | [3] -5.85% | [4] -0.65% | [5] 20.8% | [6] -4.65%

C=C(C)C(=O)OCC(O)C[N+](C)(C)C (stereo not drawn)
inactive: [1] 0.35% | [2] -15.8% | [3] 2.9% | [4] 11.2% | [5] 5.1% | [6] 4.3%

CCC1(C#N)N=C(c2ccccc2)c2ccccc2N1C(=O)Oc1ccccc1 (stereo not drawn)
inactive: [1] 3.65% | [2] 2.65% | [3] -9.7% | [4] -15.7% | [5] 11.1% | [6] 19.6%

CN(C)CCC(CCN(C)C)=NO
inactive: [1] -37.2% | [2] -49.1% | [3] 3.4% | [4] 15.5% | [5] -31.4% | [6] -12.1%

NOCc1ccc(OCc2ccccc2)cc1
inactive: [1] 5.75% | [2] 7.3% | [3] -6.7% | [4] -18.8% | [5] -2.4% | [6] -11.5%

O=c1cc(-c2ccccc2)c2cc3c(=O)ccoc3cc2o1
inactive: [1] 12.8% | [2] 27.1% | [3] 12% | [4] 14.9% | [5] -1.55% | [6] 0.95%

O=c1nc(NCC23CC4CC(CC(C4)C2)C3)ccn1C1OC(CO)C(O)C1O (stereo not drawn)
inactive: [1] 21.8% | [2] -0.95% | [3] -8.1% | [4] 16.6% | [5] -4.95% | [6] -6.5%

COC(=O)c1sc2ccccc2c1C
inactive: [1] -12.4% | [2] -3.6% | [3] -7.05% | [4] -54.9% | [5] -17.8% | [6] 10.7%

Cc1c(C2CCC(=O)C2)c2ccccc2n1C (stereo not drawn)
inactive: [1] -3.05% | [2] -23.3% | [3] -4.6% | [4] 15.4% | [5] 2.1% | [6] 3.5%

COc1ccc(C(=O)C(O)c2ccc(OC)cc2)cc1 (stereo not drawn)
inactive: [1] 8.15% | [2] -8.65% | [3] -1.55% | [4] -16.4% | [5] -4.35% | [6] 26.1%

N#C/C(=C\c1c(Cl)cccc1Cl)c1ccc([N+](=O)[O-])cc1
inactive: [1] 7.65% | [2] -0.2% | [3] 16% | [4] -4.45% | [5] 48.8% | [6] 5.1%

CC(=O)OCc1ccc([N+](=O)[O-])cc1
inactive: [1] -1.65% | [2] 0.25% | [3] -8.8% | [4] 8.05% | [5] -6.05% | [6] 6.1%

O=C(O)c1cc(-c2cccs2)c(C(=O)O)s1
inactive: [1] -4.2% | [2] 5.35% | [3] -18.2% | [4] -19.1% | [5] -11.1% | [6] 2.1%

O=C1c2cccnc2-c2ncccc21
inactive: [1] 16.3% | [2] 0.55% | [3] -1.35% | [4] 9.8% | [5] 5.4% | [6] 24.1%

OC12c3ccccc3C1CCCCCCCCCC21OCCO1 (stereo not drawn)
inactive: [1] -21.5% | [2] -2.45% | [3] -40.6% | [4] 5.05% | [5] -19.1% | [6] -27.8%

Cc1nc(-c2ccccc2)nc2c1nc(Cc1ccc(Cl)cc1)n2Nc1ccccc1
inactive: [1] 1.7% | [2] -0.3% | [3] 1.6% | [4] -5.75% | [5] -1.45% | [6] 40.5%

Cc1cc2c3ccccc3n(C)c2c2c1C(=O)C=CC2=O
inactive: [1] 6.5% | [2] 20.4% | [3] 20.9% | [4] 3.1% | [5] -7.35% | [6] 55.8%

O=[N+]([O-])C1=C(c2ccccc2)SC(Br)=C(c2ccccc2)S1
inactive: [1] -1.2% | [2] 9.7% | [3] 3.2% | [4] -0.6% | [5] 3.35% | [6] 7.65%

CCN(CC)CC(O)c1cccc2cccnc12 (stereo not drawn)
inactive: [1] 67.7% | [2] -11.4% | [3] 17.4% | [4] 8.8% | [5] 5.2% | [6] 30.2%

CCCCOc1ccc([N+](=O)[O-])cn1
inactive: [1] 20.8% | [2] -14.6% | [3] 3.15% | [4] 26.1% | [5] -7.6% | [6] 9.15%

O=C(Nc1ccccc1)c1cccc(F)c1
inactive: [1] -2.9% | [2] -20.8% | [3] -6.25% | [4] 9.1% | [5] -19.4% | [6] 7.6%

Cc1ccc2c(c1)[nH]c(=S)n2C=C1C(=O)CC(C)(C)CC1=O
inactive: [1] -40% | [2] -63.3% | [3] -33.8% | [4] 9.05% | [5] -21.6% | [6] -9.25%

CC1(C)OC(=O)C(=Cc2ccc(C#N)cc2)C(=O)O1
inactive: [1] 19% | [2] 9.6% | [3] 15.4% | [4] 11.8% | [5] 28.6% | [6] 22.8%

O=C(Nc1cccc(Cl)c1)ON1C(=O)C2C(C1=O)C1(Cl)C(Cl)C(Cl)C2(Cl)C1(Cl)Cl (stereo not drawn)
inactive: [1] 0.4% | [2] 19.4% | [3] -15.8% | [4] -1.35% | [5] -24% | [6] -16.1%

CC(C)C1NC(=O)[C@H](C)OC(=O)[C@@H](C(C)C)NC(=O)[C@@H](C)OC(=O)C(C(C)C)NC(=O)[C@H](C)OC1=O (stereo partly drawn)
inactive: [1] -36.7% | [2] -2.15% | [3] -17.1% | [4] 14.9% | [5] 2.85% | [6] -10.2%

Cc1ccc(NC(=O)OCC2CC3C=CC2C3)cc1 (stereo not drawn)
active: [1] 95.5% | [2] 98.8% | [3] 99% | [4] 96.3% | [5] 95.2% | [6] 97.7%

CCN(CC)C(CC(=O)c1ccccc1)C(=O)c1ccccc1 (stereo not drawn)
inactive: [1] 23.9% | [2] 16.5% | [3] 13.2% | [4] -10% | [5] 13.3% | [6] 49.6%

O=C(O)c1c2c(nc3ccccc13)Cc1ccccc1-2
inactive: [1] 1% | [2] -0.75% | [3] 10.1% | [4] -0.2% | [5] 17.3% | [6] -39.8%

CN(Cc1ccccc1)N=NCc1ccccc1
inactive: [1] 15.8% | [2] -15.8% | [3] -20.4% | [4] 3.35% | [5] 3.65% | [6] -9.7%

C=C1C(=O)O[C@@H]2[C@H]1CC[C@H](C)[C@]1(O)CCC(=O)[C@@]21C
inactive: [1] -5.3% | [2] -13.6% | [3] 14.2% | [4] 7.85% | [5] -4.75% | [6] 3%

CC(=O)NC1(C)C(C)C2CC1C(C)C2(C)C (stereo not drawn)
inactive: [1] 13.2% | [2] -13.8% | [3] -44% | [4] -0.55% | [5] -30.6% | [6] -34.6%

O=C1CCC2CN(C(=O)c3ccccc3)CCC2C1 (stereo not drawn)
inactive: [1] 8.75% | [2] 7.7% | [3] 21.1% | [4] 3.1% | [5] 16.6% | [6] 22.2%

OC(Cc1ccc2ccccc2n1)(C(F)(F)Cl)C(F)(F)Cl
inactive: [1] -39% | [2] -55.2% | [3] -10.7% | [4] -9.7% | [5] -4.45% | [6] -31.1%

Cc1nc2cc(Cl)ccc2s1
inactive: [1] 30.5% | [2] 2.8% | [3] 22.1% | [4] 18.4% | [5] 30.3% | [6] 26.2%

O=c1[nH]ncc2ccccc12
inactive: [1] -3.1% | [2] -16.2% | [3] -3.95% | [4] -53.5% | [5] -4.75% | [6] -2.45%

CN(C)/N=C1/CCCCC1C(O)(c1ccccc1)c1ccccc1 (stereo not drawn)
inactive: [1] -20.7% | [2] -19.8% | [3] -15.4% | [4] -73.3% | [5] -58.8% | [6] -10.7%

COC(=O)/C(=N/NC(C)(C)C)C(C(=O)OC)C(=O)C(=O)Nc1nc2ccc([N+](=O)[O-])cc2s1 (stereo not drawn)
inactive: [1] 33.1% | [2] 8.15% | [3] -22.9% | [4] -10.4% | [5] 0.1% | [6] 27.4%

O=C(NC(CSSCC(NC(=O)OCc1ccccc1)C(=O)O)C(=O)O)OCc1ccccc1 (stereo not drawn)
inactive: [1] -8.6% | [2] -31.4% | [3] -2.4% | [4] -4.1% | [5] -33% | [6] -25.2%
